# Source: PubChem (Broad Institute)
# An excerpt weighted towards active compounds, which were near 4% of everything screened.
# MITF TRPM1 inh: MITF TRPM1 promoter inhibition in SK-MEL-5 cells; actives 0.83% (n = 330,000); inhibition, % at 12.5 µM; AID 488899; SK-MEL-5 TRPM1 promoter luciferase, 24 h;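 active means mean inhibition across replicates of 60% or more, whatever share of single replicates reaches that level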
# C2C12 statin: suppressors of simvastatin-induced myotoxicity in C2C12 myotubes; ATP luminescence, 48 h; scaled: DMSO 0, geranylgeraniol control 100; rescue of ATP level, % at 7.49 µM; actives 0.78% (n = 330,000); AID 602340;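 active means mean ATP rescue above about 67%, or every replicate alone reaching that limit, limit read from the data, passing the limit was not always enough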;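 further: myotubes were challenged with 10 µM simvastatin during compound exposure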
# Wnt act: activators of Wnt/beta-catenin signaling; Wnt/beta-catenin reporter cell assay, activator, plate reader; activation, % at 9.35 µM; actives 1.2% (n = 300,000); in the data active means activation above about 30%, passing the limit was not always enough;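 further: 0% = neutral control wells and 100% = positive control wells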
# esBAF inh: SWI/SNF esBAF complex inhibition | mouse ES cells, Bmi1-luciferase knock-in reporter, 24 h; 100% = twice the neutral-well signal | reporter increase, % at 12.5 µM | actives 2% (n = 350,000) | AID 602393; in the data active means activation above about 40%;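 further: 0% = median of the plate's neutral control wells and 100% = double that signal; a rise in the Bmi1 reporter signal indicates esBAF inhibition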
# MITF TRPM1 HTS: increases MITF-driven TRPM1 promoter luciferase signal | SK-MEL-5 TRPM1-promoter luciferase, 24 h; % of positive control, neutral wells = 0 | actives 0.75% (n = 300,000) | activation, % at 12.5 µM | AID 588334;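 active means mean activation of at least 80% with every replicate also reaching 80%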;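 further: 0% = neutral control wells and 100% = parthenolide positive control wells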
# EBV LMP1 NFkB: reduces LMP1-driven NF-kappaB luciferase signal | LMP1-induced NF-kappaB luciferase reporter cells, luminescence | inhibition, % at 12.5 µM | actives 0.69% (n = 350,000) | AID 504558; in the data active means inhibition above about 41%;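 further: 0% = neutral control wells and 100% = reference inhibitor control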
# Starred values were filed as active, the others as inactive; ? = inconclusive; . = not tested or not shown; ! = a repeat was not active.
SMILES,MITF TRPM1 inh,C2C12 statin,Wnt act,esBAF inh,MITF TRPM1 HTS,EBV LMP1 NFkB
C(=C\c1ccco1)/c1nc2ccccc2[nH]1,2,.,52*,.,-2,-19
N#Cc1c(-c2ccc(Cl)cc2)ccn2nc(C3CCCCC3)nc12,-92,.,26,.,90*,-35
COc1ccc(/C=C/c2nc3ccccc3c(=O)o2)cc1,2,-23,0,-73,-7,51*
O=c1[nH]c(=S)n(-c2cccc(C(F)(F)F)c2)c(O)c1C=NCCN1CCNCC1,2,-7,1,1,-3,14
COc1ccc(-c2noc(C3CCCN(C(=O)c4cccs4)C3)n2)cc1 (stereo unspecified),-13,5,-2,9,15,4
CC1C(=O)Nc2ccc(S(=O)(=O)N3CCN(c4cccc(Cl)c4)CC3)cc2NC1=O (stereo unspecified),-1,13,-1,7,2,-2
O=C(C(Br)=Cc1ccccc1)c1ccccc1,94*,12,-25,2,-94,-28
COCC(=O)N(C)C1(c2nnnn2CCOC(=O)Nc2cccc3ccccc23)CCCC1,6,98*,-1,1,-4,1
Cn1c(-c2ccc(Cl)cc2)ccc(C#N)c1=O,20,.,.,.,.,2
Cc1cc(C(=O)O)ccc1-c1ccc(/C=C2\SC(=O)N(CC(=O)Nc3ccc4c(c3)OCO4)C2=O)o1,7,13,0,1,-6,2
CC(=O)c1cccc(NC(=O)N2CCCC2C(=O)NC2CCCC2)c1 (stereo unspecified),10,1,-4,-5,.,0
O=C(Nc1cccc(Cl)c1)Nc1nc(-c2ccccc2)cs1,3,.,-1,.,-3,-35
CC(=O)Nc1nc(C)c(-c2csc(Nc3ccccn3)n2)s1,-13,.,52*!,.,13,-10
CN(C)/C=C/C(=O)c1cnc(-c2ccc(Cl)cc2)s1,-51,.,13,.,55,-21
O=C(NCC[C@@H]1CC[C@@H](NC(=O)c2cccnc2)[C@H](CO)O1)Nc1ccc(C(F)(F)F)cc1,.,-22,.,54*,.,.
CC(=O)c1sc(NCc2ccc(C)cc2)nc1C,-87,-1,19,53*,?,-21
COc1ccc(N2C(=S)NC3N2C(=S)NC3(C)c2ccccc2)cc1 (stereo unspecified),-28,.,65*,.,34,-17
O=C(/C=C/c1ccccc1)NCCc1ccccc1,.,8,1,89*,.,1
Cc1cc(C(=O)CSc2nnc(-c3ccccc3F)o2)c(C)n1Cc1cccs1,3,43,-1,-2,2,6
C[C@H]1CN([C@@H](C)CO)C(=O)c2cc(C#CCN(C)C)cnc2O[C@H]1CN(C)C(=O)c1cccnc1,.,9,.,-5,.,.
CCOc1ccccc1CNC(=O)C1CCCN(c2nnc(C)c3c(C)n(-c4ccccc4)nc23)C1 (stereo unspecified),81*,4,2,-34,-81,24
COc1cccc(/C=C(\C#N)c2nc3ccc(C)cc3[nH]2)c1OCC(=O)O,1,-5,0,51*,0,-11
Cc1ccc(N2C(=O)c3ccc(C(=O)Nc4cccnc4)cc3C2=O)c(C)c1,13,90*,-1,21,-8,-5
O=C(O)Cc1c(O)ccc2ccccc12,1,121*,-1,4,-2,-6
COc1ccc(C(=O)Nn2c(SCC(=O)c3ccccc3)nc3ccccc3c2=O)cc1,6,.,.,.,.,17
SMILES,MITF TRPM1 inh,C2C12 statin,Wnt act,esBAF inh,MITF TRPM1 HTS,EBV LMP1 NFkB
Cc1cccc(OCc2nc(-c3nonc3N)no2)c1C,-85,3,62*,?,?,-23
CCOC(=O)c1cnn(-c2nc(-c3ccccc3)cs2)c1C(F)(F)F,-13,-6,.,28,14,-6
O=C(NCc1ccco1)C(=O)NCC1OCCCN1S(=O)(=O)c1ccc(F)cc1 (stereo unspecified),8,.,-2,.,-10,-6
O=C(COc1ccc(F)cc1)c1c(O)cc(O)cc1O,-29,-2,19,-14,27,-5
Cc1cc(C)nc(NC(=NCCc2c[nH]c3ccccc23)NC(=O)c2ccco2)n1,-2,128*,-4,-3,1,1
Cc1cc(C(=O)NNC(=O)c2ccc(NC(=O)CC#N)cc2)c(C)o1,-4,4,5,-6,5,0
O=C(c1ccccc1)c1ccc(OCC(O)CN2CCN(S(=O)(=O)N3CCCCC3)CC2)cc1 (stereo unspecified),17,77*,.,3,-17,8
Cc1ccccc1CNc1ccc(C(CC(N)=O)NC(=O)c2ccc(Br)cc2)cc1[N+](=O)[O-] (stereo unspecified),-11,-3,-5,11,18,60*
CCOc1cc(-n2cnnn2)c(OCC)cc1NC(=O)c1cnccn1,-2,8,.,-7,4,-8
O=c1c2ccccc2ncn1C1CCCCC1,-8,-16,.,8,8,-5
CC(=O)Nc1nc(C)c(-c2csc(Nc3cccc([N+](=O)[O-])c3)n2)s1,45,-101,.,3,-46,50*
Cc1ccc(OCCNC(=O)c2ccc(COc3ccccc3)o2)cc1,1,.,3,.,0,0
Cc1ccc(N2CC(C(=O)N3CCC(c4nc5ccccc5[nH]4)CC3)CC2=O)cc1C (stereo unspecified),9,0,0,-5,-10,0
CN(C)S(=O)(=O)c1cccc(NC(=O)COC(=O)c2ccc3ccccc3n2)c1,.,-2,1,-9,.,-6
CCOc1ccc(-c2cc(C(=O)NCc3cc(OC)cc(OC)c3)[nH]n2)c(C)c1,.,11,0,-4,.,.
O=S1(=O)N=C(N2CCN(Cc3ccccc3)CC2)c2ccccc21,8,-1,.,-1,-6,-2
CCn1cc(Br)c(C(=O)Nc2ccc(Cl)cc2Cl)n1,-30,4,.,26,.,-8
O=C(COC(=O)Cc1ccccc1F)NCc1ccc(Cl)cc1,12,100*,-2,.,-11,1
OCCOCCN1CCN(C2=Nc3ccccc3Sc3ccccc32)CC1,1,-2,1,2,-1,-4
Cc1cc2n(n1)SC(Nc1cccc3ccccc13)N2 (stereo unspecified),-4,0,47*,50*,1,-13
Cc1ccc(S(=O)(=O)N2CCCC2CNC(=O)C(=O)NCCN2CCOCC2)cc1 (stereo unspecified),6,14,-2,-6,-4,-3
Cn1c2ccccc2c2ccc3c(c21)C(=O)C=CC3=O,89*,.,-1,.,-90,8
COC(=O)c1ccc(CSc2ccccc2NC(=S)Nc2cccc(SC)c2)o1,.,2,9,54*,.,-10
O=C1CC(c2ccco2)Cc2nc(Nc3nc(-c4ccccc4)c4ccccc4n3)ncc21 (stereo unspecified),-5,.,.,.,5,77*
COc1ccc(CNC(=O)c2c(O)c3cccc4c3n(c2=O)CCC4)cc1OC,5,79*,.,-10,-2,-3
CCOC(=O)N1CCC(n2c(=S)[nH]c3ccccc3c2=O)CC1,-21,.,.,.,22,66*
